# Assay results from ChEMBL document CHEMBL4513216, “Probing the Open Global Health Chemical Diversity Library for Multistage-Active Starting Points for Next-Generation Antimalarials” (ACS Infect Dis, 2020).
# The campaign covered roughly 69,000 compounds. About 8,600 (12%) showed an effect of 50% or more. Shown is part of a subset that was picked to be rich in strong results.
# System: Plasmodium berghei
# Assay: Screen against P. berghei liver stage (PbLuc), transformed with Luciferase, at 10uM
# Assay type: functional, HepG2
# Details: tested at 10 uM
row,SMILES,INHIBITION [%]
1,CCOc1cc(C)nc(N2CCN(Cc3nccn3C)CC2)n1,12.2
2,CCc1nccn1CC1CCCN1S(=O)(=O)N1CCCOCC1 (stereo unspecified),-9.39
3,Cc1cc(C(F)(F)F)nc(N2CCN(Cc3nccn3C)CC2)n1,74
4,Cc1nc(Nc2nnc(C)s2)cc(C2CCCN2C2CCCC2)n1 (stereo unspecified),28
5,Cc1cc(CN2CCN(CC(O)c3ccc(C)c(C)c3)CC2)no1 (stereo unspecified),62.6
6,O=C(Cc1ccon1)Nc1cncc(Br)c1O,-9.23
7,Cc1c(CN(C)C(=O)c2ccnn2C)cnn1C,31.7
8,COc1cc(C(=O)N(Cc2cccs2)C2CC2)cc2c1OCCO2,47.4
9,O=C(CN1CCOCC1CC(=O)c1ccco1)NCc1ccccn1 (stereo unspecified),54.3
10,O=C1c2cccnc2OC(CN2CCOCC2)CN1Cc1cccs1 (stereo unspecified),15.4
11,CCCS(=O)(=O)CCSc1cccc(C#N)c1,51.4
12,Cc1cc(C(C)NCCN2CCC(N(C)C)CC2)c(C)s1 (stereo unspecified),46.6
13,N#Cc1cccc(NC(=O)C2CCCN2c2nccs2)c1 (stereo unspecified),17.865
14,O=C(c1cnc2c(c1)CCC2)N1CCCC(CO)(CC2CC2)C1 (stereo unspecified),68.4
15,Cc1ncc(CN(C)C(=O)Nc2ccc(CN3CCOC3=O)cc2)s1,22.5
16,Cn1ccnc1CN1CCN(CC(O)c2cc(F)ccc2F)CC1 (stereo unspecified),21.5
17,CC(C)N1CC(NC(=O)c2ccc(Cl)s2)CC1=O (stereo unspecified),83.8
18,O=S(=O)(NCCCn1cncn1)c1ccc2c(c1)CCO2,44.9
19,Cc1cc(C(=O)N2CC[C@@H]3CN(c4ncccn4)CCO[C@@H]3C2)c(C)o1,33.5
20,Cc1noc(C)c1C(=O)N1CCCC1c1c(C)nn(C)c1C (stereo unspecified),-50.5
21,Cc1noc(C)c1CN1CCC2(CCN(Cc3cccc(F)c3)CC2)C1,60.2
22,CCn1cncc1CN1CCN(CC2(c3ccc(C)cc3)CC2)CC1,-29.9

row,SMILES,INHIBITION [%]
1,COc1ccccc1OC1CN(Cc2ccc(C(=O)O)cc2)C1,14.3
2,Cc1cc(S(C)(=O)=O)c(C)c(S(=O)(=O)NCC2CCCO2)c1 (stereo unspecified),48.4
3,COCc1nc2ncc3c(=O)n(-c4ccccc4OC)ccc3n2n1,66.9
4,O=C(CC1[C@H]2CN(C(=O)c3cccnc3)C[C@@H]12)Nc1cccnc1 (stereo partly specified),34.6
5,O=C(CNc1cc(-c2ccccc2)nc2ccnn12)NC1CC1,-35
6,O=C(C1CCOCC1)N1CCc2ncc(CN3CCOCC3)n2CC1,-3.88
7,CCCS(=O)(=O)NCc1nc(C)cc(N2CCCC2)n1,56.6
8,O=c1n(Cc2ccc(C(F)(F)F)cc2)nc2ncccn12,-80.9
9,CCC(C)N(Cc1sccc1C)C(=O)c1ccc(S(C)(=O)=O)cc1 (stereo unspecified),20.3
10,CCOc1ncccc1CNS(=O)(=O)N1CCOCC1,-8.28
11,Cc1nnc(N2CC[C@H]3C[C@@H](C(=O)NC4CCCC4)O[C@H]3C2)s1,61.4
12,COc1cccc2c1OCC(NCc1cnn(-c3ccccc3)c1)C2 (stereo unspecified),62.8
13,Cn1ncnc1NCc1ccc(Br)cc1,20.9
14,CCC1=N[C@@]2(CC[C@@H]3CN(Cc4ccccc4F)C[C@@H]32)C(=O)N1CC,13.5
15,Cc1n[nH]c2c1C(c1ccc3c(c1)OCO3)SCC(=O)N2 (stereo unspecified),9.32
16,c1cc(CNCC2Cn3nncc3CO2)co1 (stereo unspecified),-21.7
17,CC(=O)N1CCN(C(=O)c2sc(-c3ccccc3F)nc2C)CC1,-10.8
18,OC1(CN2CCCC2)CCCN(Cc2ccc(F)cc2Cl)C1 (stereo unspecified),13.7
19,CCc1cnc(CN(C(C)=O)C2CCN(CC(=O)N3CCCC3)C2)o1 (stereo unspecified),30.6
20,O=C(NCC1CCCCO1)c1cc(Cn2cnc3ccccc32)[nH]n1 (stereo unspecified),31.4
21,COCC1c2nnn(CC3CC3)c2CCN1C(=O)c1ccnnc1 (stereo unspecified),-16.2
22,CCn1ncc2c1C(COC)CN(Cc1ccco1)C2 (stereo unspecified),39.2

row,SMILES,INHIBITION [%]
1,CC(C)N1CCc2ncn(C)c2C1C(=O)N1CCOCC1 (stereo unspecified),29
2,CNC(=O)[C@@]12CCCN(c3ncccn3)[C@@H]1CN(C)C2,-17.4
3,Cc1nnc(NC(=O)NCc2ccc(N3CCC(C)CC3)nc2)s1,33.3
4,Cc1nc[nH]c1CN(C)CC1CCCN(CCc2ccc(Cl)cc2)C1 (stereo unspecified),33.7
5,Cc1nnc(SCCCNC(=O)Cc2ccc3c(c2)OCO3)s1,40.9
6,CC(Nc1nccc(CCC(F)(F)F)n1)c1nc(-c2ccncc2)no1 (stereo unspecified),50.4
7,CCN1CCC2(CCC1=O)CN(c1ccnc(SC)n1)CCN2C (stereo unspecified),8.57
8,Cc1cccc(Cn2c3c(ccc2=O)CCN(Cc2ccoc2)CC3)n1,8.47
9,COCCN1CCCN(C(=O)c2oc(C)nc2C)CC1,33.4
10,CCCc1nc(C(C)(C)NC(=O)c2ccnn2C)no1,38.3
11,O=C(c1ccc(F)c(F)c1)N1CCC(Cn2cc(CO)nn2)CC1,33.4
12,O=C(c1cc(Cn2ccc3ccccc32)[nH]n1)N1CCCCC1CO (stereo unspecified),13
13,CC(C)Cc1cc(C(=O)N2CCC(C(=O)N3CCOCC3)CC2)on1,31.2
14,Cc1nc(CN2CCN(C(C)c3nc(C4CC4)no3)CC2)no1 (stereo unspecified),-21.9
15,O=C(CS(=O)(=O)C1CCCC1)NC1CCc2nccn2C1 (stereo unspecified),19.2
16,CCc1nc2n(n1)CC(NCc1cnc(N(CC)CC)s1)CC2 (stereo unspecified),30.5
17,c1ccc(-n2cc(CN3CCCC3Cn3cncn3)nn2)cc1 (stereo unspecified),50.3
18,N#Cc1cccc(CS(=O)(=O)NCC(O)Cc2ccccc2)c1 (stereo unspecified),30.8
19,Cc1nccn1-c1cc(CNC(=O)CCS(=O)(=O)C2CCCC2)ccn1,5.9
20,Cc1ccc(F)c2c1CCCN2CC(=O)NC1CCS(=O)(=O)C1 (stereo unspecified),45
21,COc1cccc(-c2nccnc2C2CCN(C(C)=O)CC2)c1,57.4
22,Cn1cc(C[C@H]2[C@H](O)CCN2Cc2ccncc2)cn1,46.2

row,SMILES,INHIBITION [%]
1,COc1ccc(CN(C)Cn2cc(C)n(-c3cc(C)on3)c2=O)cc1,19.3
2,Cc1ccc2c(c1)OC(C)CN2C(=O)c1c[nH]c(C)cc1=O (stereo unspecified),26.9
3,COCCC1(C(=O)O)CCCN(Cc2ccccc2OCCO)C1 (stereo unspecified),3.48
4,Cc1noc(C)c1CN1CCc2ncnc(-c3ccccc3)c2CC1,53
5,COc1cc(C)ccc1OCc1nc(C(=O)N2CCCC2)co1,37.8
6,COc1cccc(CNc2nnc(C(C)(C)C)o2)c1OC,7.22
7,Cc1ccsc1C(=O)Nc1ccc(N2CCC(O)CC2)c(C#N)c1,96.1
8,Cc1c(Cl)c(C(=O)NC(C)CN2CCOCC2)nn1C (stereo unspecified),54.9
9,CCS(=O)(=O)N1CCCC2(COCCN(c3nnc(C)o3)C2)C1 (stereo unspecified),29.8
10,Cc1cnc(N2CCCC3(CCN(Cc4csc(C)n4)C3=O)C2)nc1 (stereo unspecified),-49.8
11,Nc1nc(N2CCCCC2)ncc1C(=O)NCc1ccc(F)c(Cl)c1,26.4
12,CC(C)C(CNCc1cccc2c1OCO2)N1CCOCC1 (stereo unspecified),24.8
13,CCc1cnc(C)nc1NCCSc1nnc(C)n1CC,55.7
14,CCN(CC)c1ncccc1CNCc1cc2ccccc2s1,5.91
15,CS(=O)(=O)N1CCCN(c2nccn3cnnc23)CC1,-39.2
16,CCC(O)CN1CCN(C(=O)CCSC)CC1 (stereo unspecified),68.2
17,CCc1n[nH]c(C2CN(C(=O)CCn3ccccc3=O)CCO2)n1 (stereo unspecified),-22.9
18,Cc1sc2c(C3CCCN(S(C)(=O)=O)C3)nc(C)n2c1C (stereo unspecified),-22.6
19,Cc1nnsc1CNC(=O)CSCc1ccccc1Cl,10.8
20,Cc1nc(C)n(CC2CCCN2c2ncnc3c2CCC3)n1 (stereo unspecified),26.9
21,COc1ccc(OC)c2c(C)cc(N(C)CCO)nc12,0.897
22,CCN1CCOC(CNCc2cnc(C(C)(C)C)s2)C1 (stereo unspecified),46.5

row,SMILES,INHIBITION [%]
1,O=C(NC1(c2nccs2)CCCC1)c1cc(C2CC2)on1,36.5
2,CCC(=O)N1CCCC1c1nc(N(C)C)ncc1-c1ccc(Cl)cc1 (stereo unspecified),50.8
3,COc1cccc(CN(C)C(=O)CCC(=O)c2ccc(Cl)cc2)c1OC,40.1
4,CN1CC2(CCN(CCCOCc3ccccc3)CC2)OC1=O,42.8
5,CSc1cccc(NC(=O)Nc2c(O)oc3ccccc3c2=O)c1,1.86
6,CN(C)c1ncccc1CN1CCOC(C(=O)Nc2ccccc2)C1 (stereo unspecified),37.6
7,COc1c(CNCc2cccc(Cn3cncn3)c2)c(C)nn1C,-21.8
8,CC1CCN(CCNCc2cc(-c3ccccc3)cn3nnnc23)CC1,23.2
9,CN(C)c1cnn(CC(=O)N2CCCCCC2)c(=O)c1,15.4
10,CC(C)N1CCC(C(=O)N2CCC(C(O)c3nccn3C)CC2)CC1 (stereo unspecified),9.41
11,O=C(Cc1cccc(F)c1)N1CCc2ncnc(NC3CC3)c2CC1,14
12,Cc1ccc(-c2ccnc(NCC(O)c3ccc(O)cc3)n2)c(C)n1 (stereo unspecified),37.8
13,CC(Nc1cccc2c1OCCO2)C(=O)NC(N)=O (stereo unspecified),-45.2
14,Cc1cnn(CC2CCCCN2CCS(C)(=O)=O)c1 (stereo unspecified),17.4
15,c1ccc(CC2CCN(Cc3ccnc(-c4cccnc4)n3)CC2)cc1,50
16,Cc1cc(O)nc(C2CCCN(Cc3ccncc3)C2)n1 (stereo unspecified),27.3
17,Fc1ccc(CN2CCCn3cnc(COCC4CC4)c3C2)cc1,45.8
18,CS(=O)(=O)N1CC[C@H]2O[C@H](C(=O)NCc3cccnc3)CC[C@H]21,11.4
